Target: XKR5
Experiment: pooled miR-30 sensor sort-seq; sequence = guide strand
Details: shRNA
Further: reference of the scale not given here.

Row | Sequence | sensor-assay potency score (higher = more potent)
1 | TATCTGTGAAGTCTGAGGCTAG | 0.0293
2 | TAGTGTCTCACATTGAATGGAA | -0.0169
3 | TAAATTACCAGTGAGACACTGC | 0.68
4 | TTGATCTTAGACACATTTCCTG | 0.217
5 | TTGTAGAACAGAACCAGACTCA | 0.203
6 | TAATATTGTACCCTAATCCAAA | -1.28

Target: XKRX
Experiment: as above
Details: shRNA

Row | Sequence | sensor-assay potency score (higher = more potent)
7 | AATACCATTAGCACAACTCTAC | -0.637
8 | TCTATTAGCATCTTCTTTCGGG | 0.547
9 | TTCAGTAACACTTTCACTCCAA | 0.565
10 | TAGTCTACTACATTATGGGTGA | -0.472
11 | TTATCTTTGGCTAGATCTCTGT | -0.472
12 | TAAATGGAAAAGTAAATCGGGG | -0.48
13 | TTCTCTACCAACCTCACACTAT | -0.943
14 | TAGCACAACTCTACCCAGGGGA | 0.12
15 | TAACAGAGAGCTAATCTGCTTG | 0.29
16 | TAGTCATCGTACTTGATCTGGA | 0.135
17 | TAAACTCTGTCCATTGTCGAGG | -0.536
18 | TAAGTTTCACTATTCTTTCGAT | 0.293

From the OligoGym collection
